Values joined by “and” are separate entries in the source; they are usually repeats but may differ in a detail not shown here. Equal values may be shown once. Among all 190,000 compounds or so, about 1,300 (0.68%) were called active. No stated cut-off is given here; in the data, active means inhibition above about 50%; inactive means the rest. For the sample, actives were picked, then their nearest neighbours and some compounds at random. Some compounds were tested as several samples or in several runs, with calls that do not always agree.
molecular target: Mannose-6-phosphate isomerase (Homo sapiens) (UniProt P34949); test: human PMI inhibitors, high substrate, primary screen, biochemical, fluorescence intensity, high mannose 6-phosphate (AID 1220); conditions: recombinant PMI enzyme, coupled fluorescence intensity; at 20 µM; stronger effect = higher value
Sequence (P34949 whole entry, looked up): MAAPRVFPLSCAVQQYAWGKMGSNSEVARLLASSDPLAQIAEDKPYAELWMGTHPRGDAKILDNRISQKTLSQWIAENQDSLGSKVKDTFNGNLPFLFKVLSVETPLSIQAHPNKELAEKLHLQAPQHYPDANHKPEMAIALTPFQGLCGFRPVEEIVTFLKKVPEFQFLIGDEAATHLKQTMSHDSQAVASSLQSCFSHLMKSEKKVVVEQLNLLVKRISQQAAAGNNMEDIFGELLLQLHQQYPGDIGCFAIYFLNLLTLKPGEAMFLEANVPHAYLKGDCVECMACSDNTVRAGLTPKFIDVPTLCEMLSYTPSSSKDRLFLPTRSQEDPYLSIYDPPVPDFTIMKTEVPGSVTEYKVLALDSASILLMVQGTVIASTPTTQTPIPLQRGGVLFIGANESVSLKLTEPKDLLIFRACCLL

Compound	inhibition
CCN(CC)c1ccc(N=Cc2c(O)n(Cc3ccccc3)c(=O)[nH]c2=O)cc1	13.5% (inactive) and 50.6% (active)
Cc1ccccc1NC1(C#N)CCCCC1	-0.6% (inactive)
OC1(c2cccnc2)CC2CCC(C1)N2Cc1nnnn1Cc1ccccc1 (stereo not drawn)	-8.1% (inactive)
O=[N+]([O-])c1ccc(N2CCCC2)c2ncccc12	22.1% (inactive)
CC(C)Oc1cccc(C(=O)C2CCCN(Cc3ccon3)C2)c1 (stereo not drawn)	4% (inactive)
O=[N+]([O-])c1ccc(NCCCN2CCOCC2)c2ncccc12	57.5% (active)
CC(=O)c1ccc2c(c1)C1C(Cl)C(Sc3ccccc3[N+](=O)[O-])CC1C(c1ccccc1[N+](=O)[O-])N2 (stereo not drawn)	63.2% (active)
O=C(N/N=C/c1c(O)n(CCc2ccc(F)cc2)c(=O)[nH]c1=O)c1ccncc1	53% (active)
CNC(=O)Oc1ccc(-c2cn3cc(C)ccc3n2)cc1	4.6% (inactive)
CN(C)[C@@H]1C(=O)C(C(N)=O)=C(O)[C@@]2(O)C(=O)C3=C(O)c4c(O)ccc(Cl)c4[C@@](C)(O)C3C[C@@H]12 (stereo partly drawn)	16.4% (inactive)
O=c1[nH]c(O)c(N=Nc2ccc3c(c2)OCCO3)c(=O)[nH]1	2.6% (inactive)
CC(O)CNc1ccc([N+](=O)[O-])c2cccnc12 (stereo not drawn)	52.2% (active)
O=C(c1ccc2c(c1)ncn2-c1ccc(F)cc1F)N1CCC2(CC1)OCCO2	-2.9% (inactive)
c1cncc(C2CCCCN2Cc2ccc3c(c2)OCO3)c1 (stereo not drawn)	4.9% (inactive)
Cc1ccc(O)c(CN2CCN(c3ccccc3)CC2)c1	4.3% (inactive)
CC1CN(c2cc([N+](=O)[O-])ccc2Cl)CC(C)N1 (stereo not drawn)	-1.6% (inactive)
Oc1ccc(/C=N/NP(=S)(c2ccccc2)c2ccccc2)c(O)c1O	52.2% (active)
O=C1C(=O)c2ccccc2-c2ccccc21	1.8% (inactive)
CCN(CC)c1ccc([N+](=O)[O-])c2cccnc12	67.2% (active)
CCN(CC)c1ccc(/C=C2\C(=O)NC(=O)N(CC3CCCO3)C2=O)cc1 (stereo not drawn)	-4.6% (inactive)

Compound	inhibition
CCCC1(CCC)C(=O)NC(=Nc2ccc(C)cc2)NC1=O	2.5% (inactive)
CC(C)OCCCNC(=O)c1c(N)n(Cc2cccs2)c2nc3ccccc3nc12	57.4% (active)
CCC(=O)N1c2ccc(S(=O)(=O)CCC(=O)N3CCC4(CC3)OCCO4)cc2CC1C (stereo not drawn)	-5.2% (inactive)
CN(C)c1ccc(C=C(C#N)C#N)cc1	-8.3% (inactive)
CC(NC(=O)Oc1ccccc1)C(c1cccs1)N1CCOCC1 (stereo not drawn)	3% (inactive)
CCCCCn1c(=O)c(C(=O)Nc2ccncc2)c(O)c2ccccc21	-5.5% (inactive)
O=C(NC(=O)N1CCC2(CC1)OCCO2)c1ccc(Cl)cc1	11.1% (inactive)
COc1ccccc1NC1=NCCS1	-1% (inactive)
COc1cc(/C=C2\C(=O)NC(=O)N(c3ccccc3)C2=O)cc(OC)c1O	13% (inactive)
CCN1CCN(c2ccc(N)cc2)CC1	35.6% (inactive)
CN1CN=C(N[N+](=O)[O-])N(Cc2ccco2)C1	-10.4% (inactive)
O=C1CCCN1c1ccc(S(=O)(=O)O)cc1 (tested in a mixture with another compound)	-11.1% (inactive)
O=C1C=Cc2ccccc2C1=O	75.2% (active)
CC(=O)c1ccc2c(c1)C1C(Cl)C(Sc3ccccc3[N+](=O)[O-])CC1C(c1ccccc1)N2 (stereo not drawn)	-67.2% (inactive)
CC(C)C[C@H]1C(=O)N2CCCC2[C@]2(O)O[C@](NC(=O)[C@@H]3C=C4c5cccc6[nH]cc(c56)CC4N(C)C3)(C(C)C)C(=O)N12 (stereo partly drawn)	48.1% (inactive)
COc1ccc(N=C(C)c2c(O)n(C)c(=O)n(C)c2=O)c(OC)c1	-2.6% (inactive)
CCC(C)OC(=O)c1c(N)n(Cc2cccs2)c2nc3ccccc3nc12 (stereo not drawn)	8.2% (inactive)
O=C1CN=C(c2ccc(F)cc2)c2oc3ccccc3c2N1	-7.1% (inactive)
CCN(CC)c1ccc(N=Cc2c(O)n(-c3ccc(Cl)cc3)c(=O)[nH]c2=O)cc1	39.5% (inactive)
O=C(NC1(C(F)(F)F)Oc2ccc(Cl)cc2O1)N1CCC2(CC1)OCCO2 (stereo not drawn)	70.3% (active)

Compound	inhibition
CCC(C)NC(=O)CN1C(=O)CN=C(c2ccccc2)c2ccccc21 (stereo not drawn)	-11.3% (inactive)
Cc1ccc(-n2c(O)c(/C=N/N3CCOCC3)c(=O)[nH]c2=S)cc1	29% (inactive)
COC(=O)CNC(=O)c1cn(CCC#N)nc1-c1ccc(F)cc1	-0.2% (inactive)
O=c1[nH]c(O)c(N=Nc2ccc([N+](=O)[O-])cc2)c(=O)[nH]1	-7.5% (inactive)
CC(=O)c1ccc2c(c1)C1C(Cl)C(Sc3ccccc3[N+](=O)[O-])CC1C(C(=O)O)N2 (stereo not drawn)	-51.9% (inactive)
CC(=NCCN1CCCCC1)c1c(O)n(-c2ccc(Cl)cc2)c(=O)[nH]c1=O	2.8% (inactive)
CN1C(=O)C(=Cc2ccc(-c3cccc(Cl)c3)o2)C(=O)N(C)C1=O	-7.8% (inactive)
O=C(NCCCN1CCOCC1)C(Cl)(Cl)Cl	-7.8% (inactive)
O=C(c1cc(-c2ccccc2)on1)N1CCC2(CC1)OCCO2	-0.7% (inactive)
Cc1cc(OCc2nn[nH]n2)c2c3c(c(=O)oc2c1)CCCC3	-9.2% (inactive)
Cc1cccc(C)c1NC(=O)c1cccn(Cc2ccc3c(c2)OC(F)(F)O3)c1=O	9.6% (inactive)
CCN1CCN(Cc2cc(OC)c(OC)cc2[N+](=O)[O-])CC1	59.2% (active)
COc1cc(/C=N/NP(=S)(c2ccccc2)c2ccccc2)ccc1O	4.4% (inactive)
Cc1nc2cc(-c3ccccc3)nn2c(C)c1CCC(=O)N1CCC2(CC1)OCCO2	12.2% (inactive)
CN1C[C@H](CO)C=C2c3cccc4[nH]cc(c34)C[C@H]21	65.5% (active)
CC(C)CCN1CCN(Cc2c(F)cccc2Cl)CC1CCO (stereo not drawn)	-1.1% (inactive)
CCN(CC)C(=O)N[C@H]1C[C@@H]2c3cccc4[nH]cc(c34)C[C@H]2N(C)C1	-0.8% (inactive)
COc1ccc(N2C(=O)NC(=O)/C(=C\c3ccc([N+](=O)[O-])s3)C2=O)cc1	-53.3% (inactive)

Source: PubChem BioAssay AID1220 (Sanford-Burnham Center for Chemical Genomics, 2008)
